# Assay outcomes (PubChem)
# This is one part of a sample in which hits are shown more often than they occur.
# Pf Dd2 inh: qHTS Primary assay for Inhibitors of Plasmodium falciparum Dd2 growth in vitro. actives 4.3% (n = 120,000). P. falciparum Dd2 growth, SYBR Green, 72 h. AID 1347417, 2020. Potency, µM (doses to about 28.9 µM), most hits filed as inhibitors; active means well fitted inhibition curve with a large enough effect; further: nearly all actives have a fitted effect of over 65% in size
#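 Infected erythrocytes (Dd2, 0.3% parasitemia, 2.5% hematocrit final) are added to compound in RPMI-1640/Albumax II medium, grown 72 h at 37C in low oxygen, then lysed with saponin/Triton-X containing SYBR Green and read by fluorescence.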
# Numbers stand for hits; n = inactive; [ ] = dose if it differs, or a comment.
SMILES,Pf Dd2 inh
c1ccc(O[C@H]2COCCN(c3nc4ccccc4o3)C2)nc1,n
Cc1cccc(C(=O)N2CCCCCNC(=O)[C@@H]3CCCC[C@@H]32)c1,n
O=C(Cc1c[nH]c2ncc(-c3cccnc3)cc12)Nc1ccc(C(F)(F)F)cc1,n
COc1ccc(-c2cc(N3CCCN(C(=O)Cc4ccccc4Cl)CC3)n[nH]2)cc1,n
COc1cccc(CN2C(=O)OC3(CCN(C(=O)c4ccn(C)n4)CC3)C2(C)c2cccnc2)c1 (stereo not given),n
CCn1ncc(N2CCCC(CC(=O)NCCC3=CCCCC3)C2)cc1=O (stereo not given),n
O=C(NCc1cccc(F)c1)c1ccc2nccn2c1,n
Cc1nc(N2CCC(NC(=O)c3ccccc3F)CC2)cc(C(F)(F)F)n1,n
O=C(Nc1ccc(-c2nnc3n2CCCC3)cc1)Nc1ccccc1Br,n
CCOCC(=O)N1CCCC(c2cc(N3CCOCC3)nc(C)n2)C1 (stereo not given),n
CCCC1=Nc2cc(C(=O)NC3CCCCC3)ccc2Sc2ccc(C)cc21,10µM
CC1CCCN1C(=O)c1cc(-c2cnn(C(C)C)c2)nc2cc(F)ccc12 (stereo not given),n
Cn1cccc1C(=O)N[C@H]1C[C@@H](C(=O)O)N(C(=O)CCCC(=O)N2C[C@@H](NC(=O)c3cccs3)C[C@H]2C(=O)O)C1,n
CCCC(=O)N1CCc2cc(OC)c(OC)cc2C1COc1ccccc1OC (stereo not given),13µM
CCC(CC)c1cc([C@H]2CN3CC[C@H]2C[C@@H]3COC(=O)Nc2ccc(C(C)(C)C)cc2)nc(-c2ccncc2)n1,1.3µM
COc1cc2c(cc1OC)C(CNC(=O)Cc1ccccc1)N(C(=O)NC(C)C)CC2 (stereo not given),n
COC(=O)[C@@H]1Cc2ncn(Cc3ccccc3)c2CN1S(=O)(=O)c1cccc(C(F)(F)F)c1,n
CCC(CC)c1cc([C@H]2CN3CC[C@H]2C[C@@H]3CNC(C)=O)nc(-c2ccncc2)n1,2µM
O=C(NCC1CCN(Cc2ccc(F)cc2)CC1)c1cc2ccc3cccnc3c2[nH]1,7.08µM
O=C(c1cccc(F)c1)N1CCCC(Cc2nc(C3CCOCC3)no2)C1 (stereo not given),n
Cc1noc([C@@H]2CN(Cc3cc(F)cc(F)c3)C[C@H]2CO)n1,n
Cn1nccc1C(=O)N1CCCC(Cc2noc(-c3ccccn3)n2)C1 (stereo not given),n
CC(=O)Nc1ccc(CN2CCC3(CC2)CC(=O)c2ccc(Cl)cc2O3)cc1,n
COc1cc2c(cc1OCc1ccccc1)NC(=O)C21CCN(C(C)=O)CC1,n
COc1ccc(CN2Cc3cc(NC(=O)c4ccc([N+](=O)[O-])cc4)ccc3OC(C)C2=O)c(OC)c1 (stereo not given),10µM
SMILES,Pf Dd2 inh
COc1ccccc1CN1Cc2cc(NC(=O)c3ccc4c(c3)OCO4)ccc2OC(C)C1=O (stereo not given),3.98µM
CC(C)(C)c1ccc(NC(=O)OC[C@H]2C[C@@H]3CCN2C[C@@H]3c2cc(C3CCCC3)nc(-c3ccncc3)n2)cc1,1µM
COc1ccc(-n2c(SCCC(C)C)nc3sc4c(c3c2=O)CC(C(C)C)OC4)cc1 (stereo not given),n
CNC(=O)C1(N2CCC[C@H]2C(=O)N(C)Cc2cccnc2)CCOCC1,n
O=C(NCc1ccc(Cl)cc1)c1cc2ccc3cccnc3c2[nH]1,n
CCCOc1cccc(-c2nc(C(=O)NCC)cs2)c1,n
Cc1oc(-c2ccc(Cl)cc2)nc1CN1C(=O)CN=C(c2ccccc2)c2ccccc21,n
Cc1ccccc1NC(=O)N1CCC(CCNC(=O)c2cc(F)ccc2F)CC1,n
COCCNC(=O)C[C@@H]1C[C@H]2O[C@H](CNC(=O)N3CCOCC3)[C@@H](O)[C@H]2O1,n
O=C(c1cccc(Cl)c1)N1CCC2(CC1)C(=O)NCN2Cc1ccc(Cl)cc1,n
CC[C@@H]1[C@@H](NC(=O)Cc2csc(C(C)=O)c2)[C@@H]2CCO[C@H]12,n
COc1ccc(-c2onc(C)c2C(=O)N2CCC(Cc3ccc(F)cc3)CC2)cc1,n
COc1ccc(C(CNC(=O)COc2ccc(Cl)c(C)c2)N2CCOCC2)cc1 (stereo not given),3.5µM
Cc1ccc(C(=O)N2CCCCCCNC(=O)[C@@H]3C[C@@H](C(=O)N4CCc5ccccc5C4)C[C@@H]32)s1,7.9µM
CC(=O)c1cc(CN2CCC(c3nnc4n3CCCCC4)CC2)n(C)c1,n
COc1ccc(-n2nc(C3CCN(C(=O)c4ccc(F)cc4)CC3)[nH]c2=O)cc1,n
COc1ccc2c(c1)c1c(c(=O)n(-c3ccc(F)c(Cl)c3)c(=O)n1Cc1ccccc1F)n2C,n
COc1cc2c(cc1Oc1ccccc1)NC(=O)C21CCN(C(=O)Cc2ccccc2)CC1,n
CCc1ccc(NC(=O)COc2ccc(-c3nnc4n3CCCC4)cc2)cc1,3.98µM
COc1cccc(COC2CN(CCc3ccccc3)C(=O)CN(C(=O)CN3CCOC3=O)C2)c1 (stereo not given),n
CC1(C(=O)Nc2cccc(Cl)c2)CCCCC(=O)N1 (stereo not given),n
COc1cc(N2C(=O)CSC23C(=O)N(Cc2ccc(C)cc2)c2ccccc23)cc(OC)c1OC (stereo not given),n
COc1ccc(-c2cc([C@H]3CN4CC[C@H]3C[C@@H]4COC(=O)NC3CCCCC3)nc(C)n2)cc1,n
O=C1[C@@H]2C[C@@H](CN2C(=O)NCc2ccccc2)Oc2ccccc2N1CC1CC1,n
COc1ccccc1C(=O)N1CCn2c(nnc2C2CCCNC2)C1 (stereo not given),n
SMILES,Pf Dd2 inh
Cc1ccc(/C=C/c2nc3ccccc3n2S(=O)(=O)c2ccc(Br)cc2)cc1,5.6µM
CC1(C)C(=O)N(Cc2ccccc2F)[C@H]2CN(Cc3ccc4c(c3)CCO4)C[C@H]2[S+]1(=O)[O-],n
CCOc1ccc(-n2nc3ccc(NC(=O)c4ccc(C)cc4C)cc3n2)cc1,n
CSc1ccc(/C=C/c2nc3ccccc3n2S(=O)(=O)c2cccc(Cl)c2)cc1,n
CC(=O)N1CCC(NC[C@H]2COCc3nc4ccccc4n32)CC1,n
Cc1oc(-c2ccc(Cl)cc2)nc1CN1C(=O)CN=C(c2ccccc2)c2cc(Cl)ccc21,n
Cc1cc(=O)n(CC(=O)Nc2ccc(Cl)cc2)c(N2CCC(C)CC2)n1,11.2µM
COc1ccc(S(=O)(=O)NC[C@H]2C[C@@H]3CCN2C[C@@H]3CN2CCc3ccccc32)cc1,11.2µM
COCC1(CNC(=O)c2ccc(OC)cc2)C[C@@H](O)[C@@H](O)C1 (stereo not given in full),n
COc1ccc(-c2nc3scc(CCNS(=O)(=O)c4ccccc4F)n3n2)cc1,n
O=C(Cn1ncc2c([nH]c3ccccc32)c1=O)NCC1CCN(Cc2ccc(F)cc2)CC1,n
Cn1nc(-c2ccc3ccccc3c2)cc1[C@H]1CN2CC[C@H]1C[C@@H]2CNC(=O)COc1ccccc1,n
O=C1NCCCCCCN(C(=O)c2cnccn2)[C@H]2C[C@H](C(=O)N3CCc4ccccc4C3)C[C@@H]12,n
COCCOC1CCN(C(=O)Nc2ccccc2F)CC1,n
CN1CCN(C(=O)Cc2c[nH]c3ncc(-c4cccc(Cl)c4)cc23)CC1,n
Cc1cccc(NC(=O)Cn2nc3n(c2=O)CCCCC3)c1C,n
CSCCNC(=O)c1cc(Br)cn2ccnc12,n
COc1ccc(-c2cc([C@H]3CN4CC[C@H]3C[C@@H]4CNC(=O)NCc3ccccc3)n(C)n2)cc1,n
COc1cccc(NC(=O)COc2ccc(-c3nnc4n3CCCC4)cc2)c1,2.82µM
Cc1ccc(OCC(=O)N2CCC(Cc3nc(-c4ccccc4)no3)CC2)cc1,n
O=C(COc1ccccc1)Nc1ccc(-c2nnc3n2CCCC3)cc1,10µM
CN(Cc1cccnc1)C1CN(C(=O)C2CCC2)C1,n
